In PubChem BioAssay:
Several values for one entry are separate records, joined by “and”; a condition that tells them apart may be missing. Equal values may be shown once. Activity calls are given as the source filed them.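 The calls were made as follows, unless noted: active = normalized viability below 100% at a tested concentration; inactive = the rest.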

Columns and labels:
[1] = compounds altering viability of human ES cells (AID 493140; call rule not given here;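 also: cells exposed to compounds for four days before counting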); conditions: human embryonic stem cell survival screen; stronger effect = higher value
[2] = P. berghei load reduction in hepatocytes – cell-based, HepG2, luciferase luminescence, HepG2 viability, primary screen (AID 624349; in the data active = parasite load remaining mostly below about 12%, no sharp cut-off; inactive = mostly above about 10%;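 also: 100% = mean of DMSO negative control wells on the same plate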); conditions: P. berghei liver stage in HepG2, luciferase luminescence, concentration not given here; parasite load remaining: stronger effect = lower value; viability: measured here: HepG2 viability without parasites
[3] = Wnt pathway potentiators raising nuclear beta-catenin – imaging, WNT3A-conditioned medium, mouse C2C12, NPC library, primary screen (AID 1117326; in the data active = nuclear beta-catenin stimulation mostly above about 4.2%, no sharp cut-off; inactive = mostly below about 10%); conditions: stronger effect = higher value
[4] = stimulators of insulin release from INS-1E, primary screen, cell-based, 5 mM glucose, NPC library (AID 1117329;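 active = compound raises insulin release from rat beta cells at 5 mM glucose, no numeric limit stated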); conditions: rat INS-1E insulin secretion, at 10 µM, stronger effect = higher value
[5] = growth inhibition of GSK3B-pretreated HCT116 cells – cell-based, CellTiter-Glo, 0.2 to 20 µM (AID 1117336;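 active = compounds lowering colon cancer cell viability after pretreatment blocking the GSK3B kinase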); conditions: HCT116 viability after GSK3B inhibitor, at 20 µM, stronger effect = higher value
[6] = inhibition of endothelial tube formation, primary screen, imaging, VEGF stimulated, CD31 staining, tube area, NPC library (AID 1117340;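 active = compound that reduces growth-factor-driven endothelial tube area in a mixed cell culture, no cutoff stated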); conditions: VEGF-stimulated ADSC/ECFC co-culture, at 10 µM, stronger effect = higher value
[7] = GLP1 release stimulators, primary, NCI-H716, NPC library (AID 1117341;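 active = compound raises GLP1 secretion from the human gut endocrine cells, with no numeric limit stated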); conditions: NCI-H716 cells, at 10 µM, stronger effect = higher value
[8] = HCT116 colon cancer cell growth inhibition, primary screen, CellTiter-Glo luminescence, NPC library (AID 1117342;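 active = compounds that lower survival of HCT116 colon cancer cells in the luminescence readout, no numeric limit stated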); conditions: at 20 µM (top of the series)
[9] = reduced SW480 viability measured with CellTiter-Glo, NPC library, primary (AID 1117343;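 active = compounds that lower viability of the colon cancer cells in the luminescence readout, with no numeric limit stated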); conditions: CellTiter-Glo luminescence; at 20 µM (top of the series) unless noted
[10] = NPC library primary testing for decreased DLD-1 cell viability via CellTiter-Glo (AID 1117346;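 active = compounds that lower survival of DLD-1 colon cancer cells in the luminescence readout, no cutoff given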); conditions: DLD-1 viability, CellTiter-Glo luminescence; at 20 µM (top of the series)
[11] = EMT-state selective cytotoxicity in co-culture – imaging, PC-3E GFP, TEM4-18 mCherry, primary screen (AID 1345086;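 active = compounds killing one labelled cell type while sparing the other, by normalised counts and ratio limits, not self-fluorescent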;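 as to all read-outs here: cells exposed to compound for 72 h before imaging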;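 as to red/green cell ratio (normalised): normalised mesenchymal count divided by normalised epithelial count so high means epithelial killing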); conditions: PC-3E GFP / TEM4-18 mCherry co-culture, imaging cell counts, at 1 µM; for red/green cell ratio (normalised): actives lie on both sides, counts scaled to control wells, 1 = unselective
[12] = viability loss with induced miR-34 in A549 – imaging, A549 dox-inducible miR-34, nuclei and caspase counts, primary screen (AID 1347080;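 active = compounds whose cell count with miR-34 switched on is under 0.7 times the count with it off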); conditions: A549 miR-34 inducible, Hoechst nuclei count, 48 h
[13] = MELAS cybrid and Rieske KO viability enhancers – cell-based, MELAS cybrids, Rieske KO mouse fibroblasts, CellTiter-Glo, primary screen (AID 1508586;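 active = mean z-score across replicates of 1.96 or higher in either the MELAS or the Rieske mutant cell line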;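 also: z relative to plate mean and SD of compound and empty wells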); conditions: low glucose
[14] = target: NAD(+) hydrolase SARM1 (Homo sapiens) (UniProt Q6SZW1); test: blocking NAD cleavage by SARM1 SAM-TIR – cell lysate, NAD-Glo luminescence (AID 1508614;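 active = compound whose remaining NAD level is above about 45 nM, limit read from the data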;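 also: higher remaining NAD means stronger inhibition of SARM1 NADase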); conditions: SAM-TIR HEK293T lysate NADase, at 1 µM, stronger effect = higher value
Chain of NAD(+) hydrolase SARM1 (Homo sapiens) (Q6SZW1 whole entry, looked up): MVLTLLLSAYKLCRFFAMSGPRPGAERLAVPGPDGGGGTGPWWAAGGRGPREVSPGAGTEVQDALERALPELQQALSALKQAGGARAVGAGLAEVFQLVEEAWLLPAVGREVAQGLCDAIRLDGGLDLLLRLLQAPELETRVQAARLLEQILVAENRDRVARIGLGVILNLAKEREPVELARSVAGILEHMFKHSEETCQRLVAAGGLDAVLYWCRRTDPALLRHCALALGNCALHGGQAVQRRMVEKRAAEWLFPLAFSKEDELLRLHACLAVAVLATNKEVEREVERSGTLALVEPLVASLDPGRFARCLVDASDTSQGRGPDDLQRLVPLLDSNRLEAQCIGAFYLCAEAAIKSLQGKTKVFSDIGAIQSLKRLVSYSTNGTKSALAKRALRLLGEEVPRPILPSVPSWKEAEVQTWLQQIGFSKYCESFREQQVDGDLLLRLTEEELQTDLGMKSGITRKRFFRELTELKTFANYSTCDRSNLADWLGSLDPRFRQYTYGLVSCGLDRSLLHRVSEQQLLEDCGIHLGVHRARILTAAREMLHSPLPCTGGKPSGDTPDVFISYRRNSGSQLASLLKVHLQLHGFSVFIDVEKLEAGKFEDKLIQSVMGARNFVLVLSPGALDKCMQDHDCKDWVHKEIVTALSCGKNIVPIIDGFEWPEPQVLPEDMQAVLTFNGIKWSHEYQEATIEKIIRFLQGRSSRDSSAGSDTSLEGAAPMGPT

[15] = drug combination growth inhibition, ovarian cancer – cell-based, oncology-focused library, rucaparib conditional, profiling panel (AID 1508598); conditions: patient-derived ovarian cancer cells, CellTiter-Glo viability, 144 h, stronger effect = lower value
[16] = measured here: epithelial PC-3E GFP cell survival
[17] = measured here: mesenchymal TEM4-18 mCherry cell survival
[18] = stronger effect = lower value, cell number ratio, induced over uninduced
[19] = measured here: relative caspase fold change +Dox/-Dox
[20] = measured here: total cells with miR-34 induction, stronger effect = lower value
[21] = measured here: total cells without miR-34 induction
[22] = MELAS cybrid survival, CellTiter-Glo 48 h, stronger effect = higher value
[23] = Rieske KO mouse fibroblast survival, CellTiter-Glo 72 h

For CN(C)CCN(Cc1ccc(Cl)cc1)c1ccccn1, the survival [1] was 0.25 (inactive), the parasite load remaining [2] was 93.8% (inactive) and the viability [2] was 98.9%. For the same compound, the nuclear beta-catenin stimulation ([3]; at 10 µM) was 1.9% (inactive), the nuclear beta-catenin stimulation ([3]; stimulation, at 2 µM) was 1.4% and the insulin secretion stimulation [4] was 88.8% (active). The viability decrease [5] was -112% (inactive), the tube area decrease [6] was -2% (inactive) and the GLP1 secretion stimulation [7] was 7% (inactive). The inhibition of viability [8] was 30.7% (inactive), the viability decrease (inhibition) [9] was 41.9% (inactive) and the viability decrease (inhibition) [10] was 2.4% (inactive). For the same compound, the red/green cell ratio (normalised) [11] was 0.8 (inactive), the normalised cell number [11, 16] was 1.16 and the normalised cell number [11, 17] was 0.92. For the same compound, the fold change [12, 18] was 0.853 (inactive), the fold change [12, 19] was 1.28 and the cell count [12, 20] was 7570. For the same compound, the cell count [12, 21] was 8880, the z-score [13, 22] was -0.0317 (inactive) and the z-score [13, 23] was -0.776. For the same compound, the remaining NAD [14] was 10 nM (inactive).
In the case of Cc1cc(=O)oc2cc(O)ccc12, the survival [1] is reported as 5.33 (inactive), the parasite load remaining [2] is reported as 118% (inactive) and the viability [2] is reported as 98.7%. For the same compound, the nuclear beta-catenin stimulation ([3]; at 10 µM) was -0.6% (inactive), the nuclear beta-catenin stimulation ([3]; stimulation, at 2 µM) was -0.4% and the insulin secretion stimulation [4] was -1.7% (inactive). For the same compound, the viability decrease [5] was -10.2% (inactive), the tube area decrease [6] was -7.2% (inactive) and the GLP1 secretion stimulation [7] was 3.1% (inactive). The inhibition of viability [8] was 13.6% (inactive), the viability decrease (inhibition) [9] was 12.3% (inactive) and the viability decrease (inhibition) [10] was -2.45% (inactive). The red/green cell ratio (normalised) [11] was 0.94 (inactive), the normalised cell number [11, 16] was 1.05 and the normalised cell number [11, 17] was 0.99. The fold change [12, 18] was 0.873 (inactive) and 0.847 (inactive) and 0.939 (inactive), the fold change [12, 19] was 1.07 and 1.58 and 0.709 and the cell count [12, 20] was 8530 and 9030 and 8940. The cell count [12, 21] was 9770 and 10700 and 9520, the z-score [13, 22] was -0.289 (inactive) and 0.464 (inactive) and the z-score [13, 23] was 0.286 and 0.338. For the same compound, the remaining NAD [14] was 10 nM (inactive).
With COc1cc2ncnc(Nc3ccc(F)c(Cl)c3)c2cc1OCCCN1CCOCC1 the nuclear beta-catenin stimulation ([3]; at 10 µM) was 78.2% (active), the nuclear beta-catenin stimulation ([3]; stimulation, at 2 µM) was 2.5% and the insulin secretion stimulation [4] was 0.7% (inactive). For the same compound, the viability decrease [5] was 44.5% (inactive), the tube area decrease [6] was 65.5% (active) and the GLP1 secretion stimulation [7] was -2.9% (inactive). For the same compound, the inhibition of viability [8] was 98.7% (active), the viability decrease (inhibition) [9] was 101% (active) and the viability decrease (inhibition) [10] was 98.1% (active). For the same compound, the red/green cell ratio (normalised) [11] was 1.15 (inactive), the normalised cell number [11, 16] was 0.79 and the normalised cell number [11, 17] was 0.91. The fold change [12, 18] was 0.786 (inactive) and 0.938 (inactive) and 0.793 (inactive), the fold change [12, 19] was 1.64 and 1.38 and 1.39 and the cell count [12, 20] was 4800 and 6990 and 6580. The cell count [12, 21] was 6110 and 7460 and 8300, the z-score [13, 22] was -0.609 (inactive) and 0.334 and 0.781 (inactive) and the z-score [13, 23] was -0.845 and 2.09 and 1.88. The viability ([15]; at 0.000305 µM, OCI-C5x cells, with rucaparib 10 µM, 100% = cells with rucaparib alone) was 94.6% (active), the viability ([15]; at 0.000305 µM, OCI-C5x cells, without rucaparib) was 94.5% (active) and the viability ([15]; at 0.000305 µM, OCI-P5x cells, with rucaparib 20 µM, 100% = cells with rucaparib alone) was 100% (inactive). For the same compound, the viability ([15]; at 0.000305 µM, OCI-P5x cells, without rucaparib) was 100% (inactive), the viability ([15]; at 0.00122 µM, OCI-C5x cells, with rucaparib 10 µM, 100% = cells with rucaparib alone) was 98.1% (active) and the viability ([15]; at 0.00122 µM, OCI-C5x cells, without rucaparib) was 93.8% (active). The viability ([15]; at 0.00122 µM, OCI-P5x cells, with rucaparib 20 µM, 100% = cells with rucaparib alone) was 106% (inactive), the viability ([15]; at 0.00122 µM, OCI-P5x cells, without rucaparib) was 100% (inactive) and the viability ([15]; at 0.00488 µM, OCI-C5x cells, with rucaparib 10 µM, 100% = cells with rucaparib alone) was 95.1% (active). For the same compound, the viability ([15]; at 0.00488 µM, OCI-C5x cells, without rucaparib) was 102% (inactive), the viability ([15]; at 0.00488 µM, OCI-P5x cells, with rucaparib 20 µM, 100% = cells with rucaparib alone) was 95.6% (active) and the viability ([15]; at 0.00488 µM, OCI-P5x cells, without rucaparib) was 100% (inactive). For the same compound, the viability ([15]; at 0.0195 µM, OCI-C5x cells, with rucaparib 10 µM, 100% = cells with rucaparib alone) was 109% (inactive), the viability ([15]; at 0.0195 µM, OCI-C5x cells, without rucaparib) was 98% (active) and the viability ([15]; at 0.0195 µM, OCI-P5x cells, with rucaparib 20 µM, 100% = cells with rucaparib alone) was 98.7% (active). The viability ([15]; at 0.0195 µM, OCI-P5x cells, without rucaparib) was 96.3% (active), the viability ([15]; at 0.0781 µM, OCI-C5x cells, with rucaparib 10 µM, 100% = cells with rucaparib alone) was 101% (inactive) and the viability ([15]; at 0.0781 µM, OCI-C5x cells, without rucaparib) was 92% (active). For the same compound, the viability ([15]; at 0.0781 µM, OCI-P5x cells, with rucaparib 20 µM, 100% = cells with rucaparib alone) was 98.6% (active), the viability ([15]; at 0.0781 µM, OCI-P5x cells, without rucaparib) was 100% (active) and the viability ([15]; at 0.313 µM, OCI-C5x cells, with rucaparib 10 µM, 100% = cells with rucaparib alone) was 101% (inactive). The viability ([15]; at 0.313 µM, OCI-C5x cells, without rucaparib) was 99.7% (active), the viability ([15]; at 0.313 µM, OCI-P5x cells, with rucaparib 20 µM, 100% = cells with rucaparib alone) was 88.2% (active) and the viability ([15]; at 0.313 µM, OCI-P5x cells, without rucaparib) was 101% (inactive). For the same compound, the viability ([15]; at 1.25 µM, OCI-C5x cells, with rucaparib 10 µM, 100% = cells with rucaparib alone) was 103% (inactive), the viability ([15]; at 1.25 µM, OCI-C5x cells, without rucaparib) was 94.5% (active) and the viability ([15]; at 1.25 µM, OCI-P5x cells, with rucaparib 20 µM, 100% = cells with rucaparib alone) was 98.4% (active). The viability ([15]; at 1.25 µM, OCI-P5x cells, without rucaparib) was 97.2% (active), the viability ([15]; at 5 µM, OCI-C5x cells, with rucaparib 10 µM, 100% = cells with rucaparib alone) was 56.7% (active) and the viability ([15]; at 5 µM, OCI-C5x cells, without rucaparib) was 72% (active). For the same compound, the viability ([15]; at 5 µM, OCI-P5x cells, with rucaparib 20 µM, 100% = cells with rucaparib alone) was 86.8% (active) and the viability ([15]; at 5 µM, OCI-P5x cells, without rucaparib) was 99.3% (active).
